Calls of active or inactive are those of the source.
Columns and labels:
[1] = tested on: PRMT1 (protein arginine N-methyltransferase 1); assay: PRMT1 binders on small-molecule microarrays, primary screen, biochemical, small-molecule microarray, 635 nm fluorescence (AID 1088); conditions: small-molecule microarray binding, higher = more signal;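 also: binding of Prmt1 protein to compounds spotted on small-molecule microarray slides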
[2] = yeast growth modulation, basal conditions, primary screen, YJM789 clinical isolate, OD600, 24 h (AID 1089);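 also: growth of clinical yeast isolate S. cerevisiae YJM 789 seeded 1000 cells per well; test concentration not given here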; conditions: S. cerevisiae YJM789 growth, higher = more signal, called active from +8 up or from −8 down
[3] = fission yeast growth modulation, primary screen, strain 972, OD600, 24 h, no modulator (AID 1090);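 also: basal condition with compound alone and no growth modifier present; test concentration not given here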; conditions: S. pombe 972 growth, higher = more signal, called active from +8 up or from −8 down
[4] = S. cerevisiae growth modulation with rapamycin, primary screen, strain BY4716, OD600, 96 h (AID 1091); conditions: higher = more signal, called active from +8 up or from −8 down; also: test concentration not given here
[5] = target: Torsin-1A-interacting protein 2 (Homo sapiens) (UniProt Q8NFQ8); assay: LULL1 binders on small-molecule microarray, primary screen, cell lysate, human LULL1 lysate, 635/667 nm fluorescence (AID 1092); conditions: hLULL1 lysate binding, 635 nm fluorescence, higher = more signal;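 also: probe is lysate of COS7 cells overexpressing human LULL1; score merges per-feature 667 nm fluorescence with signal-to-noise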
[6] = E. coli growth modulation, two-sided OD650, primary screen, E. coli filamentation project, strain DRC41, 24 h (AID 1093); conditions: OD650, 24 h, higher = more signal, called active from +8 up or from −8 down;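 also: MC1000 strain lacking acrAB efflux and sulA so SOS filamentation is blocked; test concentration not given here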
[7] = small-molecule microarray binders of probe aLefty2, primary screen, biochemical, biotinylated probe, 635/667 nm fluorescence (AID 1094); conditions: higher = more signal;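 also: score merges spot fluorescence near 667 nm with spot signal-to-noise ratio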
[8] = tested on: Noggin (protein binding on small-molecule microarray); assay: Noggin binders on small-molecule microarray, primary screen, biochemical, 635/667 nm fluorescence (AID 1095); conditions: 635 nm fluorescence, higher = more signal;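 also: score merges 667 nm feature fluorescence with signal to noise over triplicate slides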
[9] = target: Neurogenic locus notch homolog protein 3 (Homo sapiens) (UniProt Q9UM47); assay: NOTCH3 binders on small-molecule microarray, primary screen, biochemical, 635/667 nm fluorescence (AID 1096); conditions: NOTCH3 binding, 635 nm fluorescence, higher = more signal
[10] = small-molecule microarray binders of probe aEGFR, primary screen, biochemical, biotinylated probe, 635/667 nm fluorescence (AID 1097); conditions: higher = more signal;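 also: probe is a biotinylated anti-EGFR antibody binding compounds printed on slides; score combines fluorescence near 667 nm and signal to noise of each spot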

Torsin-1A-interacting protein 2 (Homo sapiens), sequence (Q8NFQ8 whole entry, looked up): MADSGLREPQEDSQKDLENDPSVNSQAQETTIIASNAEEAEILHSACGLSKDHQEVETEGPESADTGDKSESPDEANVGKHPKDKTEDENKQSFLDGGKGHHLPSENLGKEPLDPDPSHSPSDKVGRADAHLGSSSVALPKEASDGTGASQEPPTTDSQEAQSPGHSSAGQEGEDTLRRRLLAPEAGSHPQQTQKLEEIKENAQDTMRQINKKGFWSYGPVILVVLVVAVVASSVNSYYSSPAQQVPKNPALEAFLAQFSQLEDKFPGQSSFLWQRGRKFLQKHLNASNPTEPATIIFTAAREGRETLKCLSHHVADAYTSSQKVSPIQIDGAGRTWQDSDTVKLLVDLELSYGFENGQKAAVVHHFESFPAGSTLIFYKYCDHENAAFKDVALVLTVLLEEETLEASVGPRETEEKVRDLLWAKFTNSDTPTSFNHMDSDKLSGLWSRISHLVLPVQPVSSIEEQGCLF
Neurogenic locus notch homolog protein 3 (Homo sapiens), sequence (Q9UM47 whole entry, looked up): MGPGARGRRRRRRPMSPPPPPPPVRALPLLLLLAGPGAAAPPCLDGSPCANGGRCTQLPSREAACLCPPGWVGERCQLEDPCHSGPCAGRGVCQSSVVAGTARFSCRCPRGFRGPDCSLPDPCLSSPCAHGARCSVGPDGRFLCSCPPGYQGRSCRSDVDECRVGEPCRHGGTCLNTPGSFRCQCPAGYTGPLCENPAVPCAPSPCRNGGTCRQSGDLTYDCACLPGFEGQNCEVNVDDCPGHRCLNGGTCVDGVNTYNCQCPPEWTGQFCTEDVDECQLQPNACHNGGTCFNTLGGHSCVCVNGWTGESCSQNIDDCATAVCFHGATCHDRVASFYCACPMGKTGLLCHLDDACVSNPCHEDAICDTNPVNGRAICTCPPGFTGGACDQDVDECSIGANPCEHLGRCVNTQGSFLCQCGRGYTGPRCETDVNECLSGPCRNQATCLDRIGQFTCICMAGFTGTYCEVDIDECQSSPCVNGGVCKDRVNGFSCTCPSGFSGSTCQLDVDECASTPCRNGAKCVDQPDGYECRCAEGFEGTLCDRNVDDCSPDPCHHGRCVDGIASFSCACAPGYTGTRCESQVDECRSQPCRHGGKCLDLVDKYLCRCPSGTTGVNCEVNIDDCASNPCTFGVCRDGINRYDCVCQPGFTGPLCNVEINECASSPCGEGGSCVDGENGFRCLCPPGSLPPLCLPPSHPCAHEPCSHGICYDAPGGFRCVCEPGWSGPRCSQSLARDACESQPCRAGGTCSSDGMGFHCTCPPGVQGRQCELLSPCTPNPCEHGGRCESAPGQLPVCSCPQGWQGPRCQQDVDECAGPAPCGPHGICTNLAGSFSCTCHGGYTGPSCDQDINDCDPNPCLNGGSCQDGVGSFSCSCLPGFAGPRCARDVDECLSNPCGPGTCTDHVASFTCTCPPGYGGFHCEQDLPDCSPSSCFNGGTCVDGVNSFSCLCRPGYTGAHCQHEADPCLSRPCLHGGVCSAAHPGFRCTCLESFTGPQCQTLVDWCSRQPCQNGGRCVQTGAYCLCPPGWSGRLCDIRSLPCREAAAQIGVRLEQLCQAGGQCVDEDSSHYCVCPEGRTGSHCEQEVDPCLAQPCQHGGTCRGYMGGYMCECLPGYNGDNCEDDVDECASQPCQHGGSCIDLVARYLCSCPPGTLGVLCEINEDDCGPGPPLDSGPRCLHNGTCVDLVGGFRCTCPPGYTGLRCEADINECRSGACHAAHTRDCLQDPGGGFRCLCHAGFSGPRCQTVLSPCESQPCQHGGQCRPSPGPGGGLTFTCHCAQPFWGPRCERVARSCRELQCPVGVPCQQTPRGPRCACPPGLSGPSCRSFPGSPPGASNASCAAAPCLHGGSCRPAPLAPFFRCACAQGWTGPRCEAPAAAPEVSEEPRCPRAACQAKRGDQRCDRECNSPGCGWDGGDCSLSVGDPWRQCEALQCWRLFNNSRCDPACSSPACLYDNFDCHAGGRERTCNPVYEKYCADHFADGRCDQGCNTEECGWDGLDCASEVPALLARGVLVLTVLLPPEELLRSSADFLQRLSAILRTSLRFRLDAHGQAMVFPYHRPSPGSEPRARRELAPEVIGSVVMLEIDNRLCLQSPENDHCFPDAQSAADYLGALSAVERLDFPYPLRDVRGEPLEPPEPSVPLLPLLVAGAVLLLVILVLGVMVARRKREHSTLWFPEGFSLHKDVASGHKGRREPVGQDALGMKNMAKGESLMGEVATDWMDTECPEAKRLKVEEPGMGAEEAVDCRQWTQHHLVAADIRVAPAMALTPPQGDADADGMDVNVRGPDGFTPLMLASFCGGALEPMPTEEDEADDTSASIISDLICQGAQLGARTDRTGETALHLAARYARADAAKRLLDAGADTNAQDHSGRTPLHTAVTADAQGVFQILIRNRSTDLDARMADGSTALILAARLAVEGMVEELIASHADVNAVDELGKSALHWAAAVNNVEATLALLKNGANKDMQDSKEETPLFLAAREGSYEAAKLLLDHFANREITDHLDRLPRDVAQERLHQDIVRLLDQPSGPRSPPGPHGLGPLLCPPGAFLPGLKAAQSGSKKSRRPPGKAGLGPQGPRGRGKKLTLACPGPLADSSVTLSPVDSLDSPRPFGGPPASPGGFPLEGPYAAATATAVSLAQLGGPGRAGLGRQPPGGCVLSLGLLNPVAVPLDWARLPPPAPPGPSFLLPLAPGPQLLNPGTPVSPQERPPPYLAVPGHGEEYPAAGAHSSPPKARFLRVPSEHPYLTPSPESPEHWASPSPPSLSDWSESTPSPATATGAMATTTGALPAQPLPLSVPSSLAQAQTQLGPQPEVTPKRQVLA

## COc1cc(CO)ccc1OC(C)=O
[1]
  composite z-score: 0.657
[2]
  z-score: -2.07 (inactive)
[3]
  z-score: -1.44 (inactive)
[4]
  z-score: -0.377 (inactive)
[5]
  composite z-score: 0.0135
[6]
  z-score: 1.14 (inactive)
[7]
  composite z-score: -0.332
[8]
  composite z-score: 0.601
[9]
  composite z-score: 0.317
[10]
  composite z-score: -0.112

## C=CC[C@@]1(C(=O)NCC(O)CO)N=C(c2ccc(OCCCO)cc2)O[C@@H]1c1ccccc1N=[N+]=[N-] (stereo not given in full)
[1]
  composite z-score: 1.18
[2]
  z-score: -0.711 (inactive)
[3]
  z-score: -1.89 (inactive)
[4]
  z-score: 0.068 (inactive)
[5]
  composite z-score: 3.79
[6]
  z-score: 1.01 (inactive)
[7]
  composite z-score: 0.208
[8]
  composite z-score: 0.84
[9]
  composite z-score: 1.04
[10]
  composite z-score: 0.0376

## Cc1cc(C)cc(N2C(=O)CS(=O)(=O)C2c2cccc([N+](=O)[O-])c2)c1 (stereo not given)
[1]
  composite z-score: 1.13
[2]
  z-score: -0.703 (inactive)
[3]
  z-score: -1.22 (inactive)
[4]
  z-score: -0.522 (inactive)
[5]
  composite z-score: 2.13
[6]
  z-score: -0.268 (inactive)
[7]
  composite z-score: 0.788
[8]
  composite z-score: 0.0104
[9]
  composite z-score: 0.726
[10]
  composite z-score: 0.477

## CC(C)CNC(=O)[C@@]1(c2ccc([N+](=O)[O-])cc2)CC(=O)N(CC23CC4CC(CC(C4)C2)C3)[C@@H]1c1ccc(CO)cc1
[1]
  composite z-score: 1.52
[2]
  z-score: -1.73 (inactive)
[3]
  z-score: -1.1 (inactive)
[4]
  z-score: 0.226 (inactive)
[5]
  composite z-score: 2.14
[6]
  z-score: 2.86 (inactive)
[7]
  composite z-score: 0.0054
[8]
  composite z-score: 0.661
[9]
  composite z-score: 0.708
[10]
  composite z-score: -0.0897

## C=C(CCCC)/C(=C/C[C@H](OC(C)=O)c1ccc(CO)o1)c1cnc2ccccc2c1
[1]
  composite z-score: 1.43
[2]
  z-score: -0.237 (inactive)
[3]
  z-score: -0.923 (inactive)
[4]
  z-score: 1.37 (inactive)
[5]
  composite z-score: 1.46
[6]
  z-score: 0.111 (inactive)
[7]
  composite z-score: -0.0998
[8]
  composite z-score: 1.12
[9]
  composite z-score: 1.07
[10]
  composite z-score: 0.0324

## CCCCCN1CC=CC23O[C@@H]4/C=C\CCCOC(=O)C4[C@H]2C(=O)N(CCCCCCO)[C@@H]3C1=O (stereo not given in full)
[1]
  composite z-score: -0.0832
[2]
  z-score: -3.85 (inactive)
[3]
  z-score: -2.83 (inactive)
[4]
  z-score: -2.64 (inactive)
[5]
  composite z-score: 3.32
[6]
  z-score: 1.61 (inactive)
[7]
  composite z-score: -0.147
[8]
  composite z-score: -0.471
[9]
  composite z-score: -0.0559
[10]
  composite z-score: 0.0538

## C=C(COC)C(=O)CC[C@@H](OC(=O)c1cccnc1)c1ccc(CO)o1
[1]
  composite z-score: 1.35
[2]
  z-score: 0.692 (inactive)
[3]
  z-score: -0.0164 (inactive)
[4]
  z-score: -0.336 (inactive)
[5]
  composite z-score: 0.991
[6]
  z-score: 0.255 (inactive)
[7]
  composite z-score: -0.21
[8]
  composite z-score: 0.817
[9]
  composite z-score: 0.574
[10]
  composite z-score: -0.137

## CN(C)CCCCNC(=O)[C@H]1C[C@H]2C(=O)N[C@@H](Cc3ccccc3)C(=O)N2[C@H]1c1ccc(O)cc1
[1]
  composite z-score: 1.54
[2]
  z-score: -0.368 (inactive)
[3]
  z-score: 0.523 (inactive)
[4]
  z-score: -1.4 (inactive)
[5]
  composite z-score: 0.248
[6]
  z-score: 1.12 (inactive)
[7]
  composite z-score: 0.0274
[8]
  composite z-score: 1.66
[9]
  composite z-score: 1.11
[10]
  composite z-score: 0.116
